Source: PubChem BioAssay (National Center for Advancing Translational Sciences (NCATS))
Only some compounds are listed: those with a hit (about 10% of all), similar ones and a draw of the others.
VDR inh = Inhibitors of the vitamin D receptor (VDR): qHTS; Vitamin D3 receptor (Homo sapiens), P11473; VDR-SRC2-3 peptide fluorescence polarization, 2 h; Potency, µM, usual class: inhibitors; 0.93% of 400,000 active
Target sequence (P11473 whole entry, looked up): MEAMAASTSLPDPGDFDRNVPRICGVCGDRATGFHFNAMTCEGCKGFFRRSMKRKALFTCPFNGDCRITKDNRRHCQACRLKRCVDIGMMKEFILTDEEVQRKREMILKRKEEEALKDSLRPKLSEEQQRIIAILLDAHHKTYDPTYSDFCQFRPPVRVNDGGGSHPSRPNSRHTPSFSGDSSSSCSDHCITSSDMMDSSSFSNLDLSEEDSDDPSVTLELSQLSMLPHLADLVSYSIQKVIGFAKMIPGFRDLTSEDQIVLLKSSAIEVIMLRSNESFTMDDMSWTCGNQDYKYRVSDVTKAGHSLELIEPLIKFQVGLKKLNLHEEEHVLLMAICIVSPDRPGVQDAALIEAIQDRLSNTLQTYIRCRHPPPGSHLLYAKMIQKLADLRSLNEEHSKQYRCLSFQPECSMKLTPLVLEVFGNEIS
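Reagent solutions, kept cold and dark, are dispensed first; compounds are then pinned in at 23 nl, plates briefly spun, and incubated 2 h at ambient temperature. Inhibition of VDR–SRC2-3 peptide binding is read by fluorescence polarization.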
G9a block = qHTS Assay for Inhibitors of Histone Lysine Methyltransferase G9a; G9a H3K9 monomethylation, AlphaScreen, 2 h; Histone-lysine N-methyltransferase EHMT2 (Homo sapiens), Q96KQ7; 8.8% of 350,000 active; AID 504332, 2011; Potency, µM (titrated, usually from 102 µM), most hits filed as inhibitors; note: nearly all actives have a fitted effect of over 75% in size
Target sequence (Q96KQ7 913-1193 limits assumed): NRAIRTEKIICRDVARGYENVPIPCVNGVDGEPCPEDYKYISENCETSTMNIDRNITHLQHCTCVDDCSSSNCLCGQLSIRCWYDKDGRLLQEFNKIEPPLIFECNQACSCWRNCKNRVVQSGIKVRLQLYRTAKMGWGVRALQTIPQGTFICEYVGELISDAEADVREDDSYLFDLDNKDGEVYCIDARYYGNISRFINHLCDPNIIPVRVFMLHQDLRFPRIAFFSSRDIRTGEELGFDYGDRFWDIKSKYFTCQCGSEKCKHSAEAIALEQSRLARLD
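Quantitative HTS format: methyltransferase activity on a biotin-tagged H3K9 peptide is measured by AlphaScreen, using a rabbit anti-monomethyl-H3K9 antibody with streptavidin donor and anti-IgG acceptor beads. Final levels are 20 nM enzyme, 500 nM peptide, 20 uM SAM; 2 h RT.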
CCT modulator = High-Throughput Screening for Modulators of Cytosolic Chaperonin Activity. activity change, % (no concentration beside the values), hits read low. 0.3% of 360,000 active. purified chaperonin ATPase assay, HTRF ADP detection, 30 min. AID 651819, 2012; in the data active = activity change below about -30%
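First, chaperonin was dispensed at 40 nM or 20 nM final depending on batch activity. Next, compounds were pinned at 76 uM and ATP added at 10 uM. After 30 min at 37 °C, ADP detection reagents ran 30 min at ambient temperature.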
Sfp inh = qHTS Assay for Inhibitors of Bacillus subtilis Sfp phosphopantetheinyl transferase (PPTase). 4'-phosphopantetheinyl transferase ffp (Bacillus subtilis), Q9F4F7. Biochemical Sfp PPTase activity, qHTS. Potency, µM, most hits filed as inhibitors. 3.5% of 310,000 active. AID 1490, 2009;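 note: the enzyme is Sfp with the accession as filed and its product quenches rhodamine fluorescence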
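Fluorescence-quenching assay: 15 nM Sfp-PPTase preincubated 15 min at room temperature with compound, then 5 uM rhodamine-CoA and 12.5 uM BHQ-2-labelled YbbR peptide added. Fluorescence (ex 525/em 598 nm) read at start and after 30 min; difference gives rate.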
MmCpn inh = Inhibitors of TCP-1 ring complex (TRiC) of Methanococcus maripaludis (MmCpn): qHTS; Potency, µM (series often up to 76.9 µM), actives largely listed as inhibitors; 0.031% of 330,000 active; purified Mm-Cpn ATPase, ADP Transcreener TR-FRET; Chaperonin Mm-Cpn (Methanococcus maripaludis); AID 504842, 2011; note: nearly all actives have a fitted effect of over 80% in size
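ATPase read-out: TR-FRET ADP immunoassay (anti-ADP Eu cryptate vs ADP-d2), ex 320 nm, em 590/665 nm; signal drops as ADP forms. Enzyme 25 nM, ATP 10 uM, 30 min at 37°C after 10 min compound preincubation.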
PLK1 PBD block = qHTS for Inhibitors of PLK1-PDB (polo-like kinase 1 - polo-box domain): Primary Screen; Plk1 PBD binding of FITC phosphopeptide, fluorescence polarization; Serine/threonine-protein kinase PLK1 (Homo sapiens), P53350; AID 720504, 2013; Potency, µM, hits mostly inhibitors; 2.8% of 360,000 active; note: series mostly up to about 57 µM; nearly all actives have a fitted effect of over 65% in size
Hits are given with their value; . = inactive; ? = inconclusive; / = no result given; [ ] = another dose, or the depositor's remark. Unless noted, calls come from the whole dose curve; as a rule, active = well fitted curve in the direction sought with a large enough effect; inconclusive = small, poorly fitted or top-dose-only effect, or another doubt; inactive = no such curve, though single readings can be large; an effect the other way counts as inactive or inconclusive.

SMILES	VDR inh	G9a block	CCT modulator	Sfp inh	MmCpn inh	PLK1 PBD block
CN1CCN(C2(CNC(=O)c3ccc([N+](=O)[O-])cc3)CCCCC2)CC1	.	.	/	/	/	/
COc1cc(CN(C)CCc2ccccn2)cc(OC)c1OC	.	?	.	.	.	.
CO[C@@H]1COC(=O)[C@H](COCc2ccccc2)NC(=O)C/C=C\[C@@H](C)[C@H](OC)COC(=O)[C@H](COCc2ccccc2)NC(=O)C/C=C\[C@H]1C	/	/	/	.	/	/
Cc1ccc(NC(=O)N2CCc3cc(S(=O)(=O)N4CCC(C)CC4)ccc32)cc1C	.	.	/	/	/	/
O=c1[nH]c(CN2CCN(c3ccccc3O)CC2)nc2scc(-c3ccccc3Cl)c12	.	.	.	.	.	.
CCN(CC)S(=O)(=O)c1ccc(N2CCOCC2)c(NC(=O)c2ccc(N3CCCC3=O)cc2)c1	.	50µM	.	/	.	.
CS(=O)(=O)c1ccc(Cn2c3c(c4cc(F)cc(F)c42)CCC[C@H]3CC(=O)O)cc1	25.1µM	/	/	.	/	/
Cc1cc(S(=O)(=O)NCC(=O)O)ccc1F	.	.	.	.	.	21µM
O=C(N/N=C/c1ccc(N2CCCC2)c([N+](=O)[O-])c1)c1cccnc1	.	?	.	.	.	.
CCOC(=O)C1Nc2ccc(C(F)(F)F)cc2C2c3ccccc3CC12 (stereo not drawn)	50µM	/	.	/	/	.
CC(C)(C)c1ccc(/C=C/C(=O)Nc2cccnc2)cc1	.	.	.	.	.	.
Cc1cc(C)c(NC(=O)Cc2csc(C)n2)c(Cl)c1	.	.	/	/	/	/
COCCOC(=O)C1=C(C)NC(C)=C(C(=O)OC/C=C/c2ccccc2)C1c1cccc([N+](=O)[O-])c1 (stereo not drawn)	.	.	/	.	/	/
CCN(CC)C(=O)c1sc(NC(=O)c2cc(-c3ccc(C)s3)nc3ccccc23)c(C(=O)OC)c1C	.	40µM	.	13µM	.	15µM
CCC(C)OC(=O)c1[nH]c2c(c1C)C(=O)CC(c1ccc(N(C)C)cc1)C2 (stereo not drawn)	.	14.1µM	.	.	.	.
O=C(C1CCCO1)N1CCN(C(=S)Nc2ccc(Br)cc2)CC1 (stereo not drawn)	.	/	.	.	.	.
O=C(Nc1ccc(CN2CCOCC2)cc1)c1ccc(-c2cccc([N+](=O)[O-])c2)o1	.	.	.	.	.	.
CCOC(=O)CSc1ccc2nnc(-c3ccccc3)n2n1	.	.	.	.	.	.
CNc1nc(-c2ccc3c(c2)CCN3C(=O)c2ccccc2F)c(C)s1	?	35µM	.	22µM	.	.
O=C(CCBr)Nc1cccc2cccnc12	.	/	/	/	/	/
O=C1c2ccccc2C(=O)N1CCC(c1ccc(F)cc1)c1ccco1 (stereo not drawn)	.	?	.	14µM	.	.
Cc1ccc(C(=O)O)cc1NC(=S)NC(=O)c1ccc(-c2ccccc2)cc1	.	14µM	.	.	.	?
Cc1ccc(NC(=O)CCN2CCN(C/C=C/c3ccccc3)CC2)cc1	.	?	.	.	.	.
COC(=O)c1cc2sc(C)cc2n1Cc1cccc(OC)c1	.	.	/	/	/	/
COC(=O)c1ccccc1NC(=O)N1CCC(N2CCN(Cc3ccc(F)cc3)C(=O)C2=O)CC1	.	.	/	/	/	/
SMILES	VDR inh	G9a block	CCT modulator	Sfp inh	MmCpn inh	PLK1 PBD block
Cc1ccc(S(=O)(=O)N2CCC(n3nnc4cc(C)ccc43)CC2)cc1	.	.	.	.	.	.
CCn1c2ccccc2c2cc(NC(=O)CSc3nnc(-c4ccc(OC)c(OC)c4)n3N)ccc21	.	.[12.7 µM]	.	.	.	.
OCCN(Cc1ccccc1)Cc1ccc(C(F)(F)F)cc1	.	28µM	.	.	.	.
O=C(Nc1ccccc1N1CCCCC1)c1ccc(Cl)c([N+](=O)[O-])c1	.	35µM	.	.	.	.
CCCOc1ccccc1OCC(=O)Nc1cc(Cl)ccc1-n1cncn1	.	45µM	.	/	.	.
Nc1c(C(=O)NCC2CCCO2)sc2nc3c(c(-c4ccco4)c12)CC/C3=C\c1ccco1 (stereo not drawn)	?	8.9µM	.	32µM	.	?
CCCCN(C)C(=O)c1ccc2c(c1)NC(=O)C(CC(C)C)N2 (stereo not drawn)	.	.	/	/	/	/
COc1ccc(N2CCN(C(=O)c3ccc(NS(=O)(=O)c4ccccc4)cc3)CC2)cc1	.	20µM	.	.	.	.
Cc1n[nH]c(=O)nc1N/N=C/c1ccc(O)c([N+](=O)[O-])c1	.	.	.	56µM	.	.
Cc1cc(C)c(NC(=S)NCCCSC2CCCCC2)c(C)c1	.	?	.	45µM	.	24µM
COc1cccc(C(=O)NCC(c2ccc(N(C)C)cc2)N2CCc3ccccc32)c1 (stereo not drawn)	.	10µM	/	/	/	/
O=C(Nc1ccc(N2CCCCC2)cc1)c1ccc2c(c1)OCCO2	.	3.5µM	.	.	.	.
COc1ccccc1N1CCN(S(=O)(=O)c2c(C)sc3ncn(CC(=O)Nc4ccc(C(F)(F)F)cc4)c(=O)c23)CC1	.	.	/	/	/	/
C/C(=N/Nc1cc(-c2ccccc2)nc(-c2ccccc2)n1)c1ccc(O)cc1	.	.	.	.	.	.
COc1ccccc1N1CCN(C(=O)c2cn(C)c3ccc(S(=O)(=O)N(C)C4CCCCC4)cc3c2=O)CC1	.	.	/	/	/	/
Cc1cc(NC(=O)CSc2cn(C)c3ccccc23)no1	.	25µM	.	.	.	?
CCOC(=O)c1c(NC(=O)OC)sc(C(=O)N(CC)CC)c1C	.	?	.	22µM	.	24µM
CC(=O)Nc1ccc(C(=O)NCCCSc2ccccc2)cc1	.	/	.	/	/	.
C/C(=N/NS(=O)(=O)c1ccc(C)cc1)[C@H]1C[C@@H]1c1ccccc1	.	13µM	.	.	.	.
CN(CC(=O)Nc1cccc(C(F)(F)F)c1)Cc1ccccc1	.	.	.	.	.	.
COc1ccc(-c2cc(-c3ccco3)[nH]c(=O)c2C#N)cc1OC	.	10µM	.	22.4µM	.	?
COC(=O)c1cc(=O)n(CCc2ccccc2)c(=Nc2ccc(F)cc2)s1	.	7.1µM	.	.	.	.
COc1ccc(C(=O)NC(=S)Nc2nnn(C)n2)cc1	.	3.55µM	.	56.2µM	.	?
CCC(=O)N1c2nc(-c3ccco3)nn2C2(CCCCC2)[C@@H]2CCCC[C@@H]21	.	.	/	/	/	/
CC(C)Sc1nc2c(cnn2-c2ccccc2)c(=O)[nH]1	.	.	-46.6	.	.	.
CC(=O)OC[C@@H]1O[C@H](CCO/N=C(\C)CCC(=O)OC[C@@H]2O[C@H](C#Cc3ccccc3)C=C[C@@H]2Oc2ccc(C)cc2)C=C[C@@H]1OC(C)=O	/	/	/	.	/	/
O=C1CCN(CCc2ccccc2)CCN1[C@H](COc1ccccc1)c1ccccc1	.	?	.	.	.	.
COc1cc(C(C(=O)NC2CCCCC2)N(C(=O)Cc2c[nH]c3ccccc23)c2ccccc2C)cc(OC)c1OC (stereo not drawn)	.	40µM	.	.	.	.
